# ± gives the standard deviation of the averaged measurements.
# Legend:
# [1] = tested on: (+)-isopinocamphone A-neuron OSN class; assay: net action potential response of A-neuron (blank-subtracted) (spikes/s (Hz)); higher = stronger excitation; settings: 10 µg on filter paper; neuron: A neuron (large spike amplitude)
# Summary of the method: (§1)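 Single sensillum recordings with tungsten electrodes were taken from one fixed antenna of live lab-reared adult Ips typographus, with each compound (10 μg in paraffin oil on filter paper in a pipette) given as a 0.5 s pulse at 0.3 L/min into a humidified, charcoal-filtered 1.8 L/min airstream. AutoSpike counts of A-neuron or B-neuron spikes in 0.5 s windows had the pre-stimulus count subtracted. Responses were then converted to spikes/s, blank-subtracted and averaged over 1–4 sensilla.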
# [2] = tested on: (+)-trans-4-thujanol A-neuron OSN class; assay: as above; settings: 10 µg on filter paper; neuron: A neuron (large spike amplitude)
# Summary of the method: as §1
# [3] = tested on: (5S,7S)-trans-conophthorin A-neuron OSN class; assay: as above; settings: 10 µg on filter paper; neuron: A neuron (large spike amplitude)
# Summary of the method: as §1
# [4] = tested on: myrcene A-neuron OSN class; assay: as above; settings: 10 µg on filter paper; neuron: A neuron (large spike amplitude)
# Summary of the method: as §1
# [5] = tested on: p-cymene A-neuron OSN class; assay: as above; settings: 10 µg on filter paper; neuron: A neuron (large spike amplitude)
# Summary of the method: as §1
# [6] = tested on: lanierone-responsive B-neuron OSN class (ItypOR36); assay: net action potential response of lanierone B-neuron (blank-subtracted) (spikes/s (Hz)); higher = stronger excitation; settings: 10 µg on filter paper, neuron: B neuron (small spike amplitude)
# Summary of the method: as §1
# [7] = tested on: ipsdienol A-neuron OSN class; assay: net action potential response of A-neuron (blank-subtracted) (spikes/s (Hz)); higher = stronger excitation; settings: 10 µg on filter paper; neuron: A neuron (large spike amplitude)
# Summary of the method: as §1
# [8] = co-localized A-neuron class: (4S)-cis-verbenol
# [9] = co-localized A-neuron class: (5S,7S)-trans-conophthorin
# [10] = co-localized A-neuron class: (+)-isopinocamphone
# [11] = co-localized A-neuron class: (+)-trans-4-thujanol
# [12] = co-localized A-neuron class: ipsdienol
# [13] = co-localized A-neuron class: myrcene
# [14] = co-localized A-neuron class: p-cymene
smiles,measurement,setting,value
CC/C=C\CCO,net action potential response,[1],10.7 ± 27
same,net action potential response,[2],74.5 ± 42
same,net action potential response,[3],-2 ± 4
same,net action potential response,[4],6
same,net action potential response,[5],0 ± 4
same,net action potential response,[6]; [8],2.67 ± 6.4
same,net action potential response,[6]; [9],-4 ± 6
same,net action potential response,[6]; [10],-4 ± 2
same,net action potential response,[6]; [11],-4.5 ± 3.4
same,net action potential response,[6]; [12],-5.33 ± 5.8
same,net action potential response,[6]; [13],-6
same,net action potential response,[6]; [14],0
"CC1=CCC2C(C1)C2(C)C (single isomer, unassigned; (+)) [(+)-3-Carene]",net action potential response,[1],2 ± 5.3
same,net action potential response,[2],7.5 ± 6.8
same,net action potential response,[3],6.67 ± 4.6
same,net action potential response,[4],12
same,net action potential response,[5],50.7 ± 18
same,net action potential response,[6]; [8],1.33 ± 13
same,net action potential response,[6]; [9],3.33 ± 2.3
same,net action potential response,[6]; [10],-2.67 ± 5
same,net action potential response,[6]; [11],-2.5 ± 2.5
same,net action potential response,[6]; [12],-1.33 ± 4.2
same,net action potential response,[6]; [13],-2
same,net action potential response,[6]; [14],-3.33 ± 4.2
CC(=O)OCCc1ccccc1 [2-Phenethyl acetate],net action potential response,[1],0.667 ± 3.1
same,net action potential response,[2],2.5 ± 4.1
same,net action potential response,[3],2 ± 2
same,net action potential response,[7],-3.33 ± 4.2
same,net action potential response,[4],8
same,net action potential response,[5],-1.33 ± 4.6
same,net action potential response,[6]; [8],5.33 ± 13
same,net action potential response,[6]; [9],-0.667 ± 3.1
same,net action potential response,[6]; [10],-1.33 ± 3.1
same,net action potential response,[6]; [11],0.5 ± 4.1
same,net action potential response,[6]; [12],-6.67 ± 7
same,net action potential response,[6]; [13],-6
same,net action potential response,[6]; [14],-5.33 ± 2.3
C=Cc1ccccc1 [Styrene],net action potential response,[1],5.33 ± 6.1
same,net action potential response,[2],8.5 ± 18
same,net action potential response,[3],6 ± 7.2
same,net action potential response,[4],-2
same,net action potential response,[5],18.7 ± 15
same,net action potential response,[6]; [8],-6 ± 8.7
same,net action potential response,[6]; [9],-1.33 ± 1.1
same,net action potential response,[6]; [10],-4.67 ± 4.6
same,net action potential response,[6]; [11],-0.5 ± 6.6
same,net action potential response,[6]; [12],-1.33 ± 4.6
same,net action potential response,[6]; [13],4
same,net action potential response,[6]; [14],-6 ± 2.8
OCCc1ccccc1 [2-Phenylethanol],net action potential response,[1],7.33 ± 3.1
same,net action potential response,[2],3.5 ± 4.7
same,net action potential response,[3],0 ± 1.6
same,net action potential response,[7],-2.67 ± 3.1
same,net action potential response,[4],0
same,net action potential response,[5],2.67 ± 3.1
same,net action potential response,[6]; [8],-4 ± 2
same,net action potential response,[6]; [9],-3 ± 3.8
same,net action potential response,[6]; [10],2 ± 3.5
same,net action potential response,[6]; [11],1 ± 3.5
same,net action potential response,[6]; [12],-3.33 ± 11
same,net action potential response,[6]; [13],2
same,net action potential response,[6]; [14],6 ± 10
CC1=CC(C)(C)C=C(O)C1=O [Lanierone],net action potential response,[1],46.7 ± 9.2
same,net action potential response,[2],-1.5 ± 1.9
same,net action potential response,[3],-1.5 ± 7
same,net action potential response,[7],-3.33 ± 6.4
same,net action potential response,[4],0
same,net action potential response,[5],1.33 ± 1.1
same,net action potential response,[6]; [8],135 ± 24
same,net action potential response,[6]; [9],141 ± 31
same,net action potential response,[6]; [10],160 ± 24
same,net action potential response,[6]; [11],155 ± 24
same,net action potential response,[6]; [12],121 ± 13
same,net action potential response,[6]; [13],144
same,net action potential response,[6]; [14],151 ± 12
"COc1ccc(C)cc1OC [3,4-Dimethoxytoluene]",net action potential response,[1],0.667 ± 3.1
same,net action potential response,[2],1.5 ± 3.8
same,net action potential response,[3],2.67 ± 6.4
same,net action potential response,[4],4
same,net action potential response,[5],1.33 ± 1.1
same,net action potential response,[6]; [8],5.33 ± 11
same,net action potential response,[6]; [9],0 ± 7.2
same,net action potential response,[6]; [10],1.33 ± 2.3
same,net action potential response,[6]; [11],-1.5 ± 3.4
same,net action potential response,[6]; [12],2 ± 6
same,net action potential response,[6]; [13],2
same,net action potential response,[6]; [14],-2 ± 6.9
CCCCCCO [1-Hexanol],net action potential response,[1],18.7 ± 22
same,net action potential response,[2],7 ± 5
same,net action potential response,[3],6 ± 18
same,net action potential response,[4],4
same,net action potential response,[5],5.33 ± 1.1
same,net action potential response,[6]; [8],-0.667 ± 3.1
same,net action potential response,[6]; [9],0.5 ± 3.4
same,net action potential response,[6]; [10],-1.33 ± 1.1
same,net action potential response,[6]; [11],0 ± 1.6
same,net action potential response,[6]; [12],2 ± 2
same,net action potential response,[6]; [13],-6
same,net action potential response,[6]; [14],-2.67 ± 6.1
CC(C)[C@@]12CC[C@@](C)(O)[C@@H]1C2 [(+)-trans-4-Thujanol],net action potential response,[1],11.3 ± 16
same,net action potential response,[2],133 ± 37
same,net action potential response,[3],-1 ± 1.1
same,net action potential response,[4],-4
same,net action potential response,[5],37.3 ± 13
same,net action potential response,[6]; [8],-3.33 ± 4.2
same,net action potential response,[6]; [9],0 ± 5.9
same,net action potential response,[6]; [10],0.667 ± 1.1
same,net action potential response,[6]; [11],-6.5 ± 5.5
same,net action potential response,[6]; [12],-0.667 ± 2.3
same,net action potential response,[6]; [13],2
same,net action potential response,[6]; [14],-1.33 ± 3.1
CC(C)=CCC/C(C)=C/C=O [Citral (E/Z mix)],net action potential response,[1],0.667 ± 5
same,net action potential response,[2],0.5 ± 1.9
same,net action potential response,[3],2 ± 7.2
same,net action potential response,[4],2
same,net action potential response,[5],-2 ± 2
same,net action potential response,[6]; [8],-1.33 ± 4.6
same,net action potential response,[6]; [9],-3.33 ± 4.2
same,net action potential response,[6]; [10],1.33 ± 4.2
same,net action potential response,[6]; [11],2 ± 8.2
same,net action potential response,[6]; [12],-5.33 ± 7.6
same,net action potential response,[6]; [13],0
same,net action potential response,[6]; [14],-0.667 ± 4.2
COc1ccccc1 [Anisole],net action potential response,[1],2 ± 5.3
same,net action potential response,[2],1 ± 4.2
same,net action potential response,[3],1.33 ± 4.2
same,net action potential response,[7],2.67 ± 1.1
same,net action potential response,[4],-2
same,net action potential response,[5],10.7 ± 5.8
same,net action potential response,[6]; [8],-1.33 ± 8.3
same,net action potential response,[6]; [9],0 ± 6
same,net action potential response,[6]; [10],-2.67 ± 2.3
same,net action potential response,[6]; [11],-2.5 ± 4.1
same,net action potential response,[6]; [12],2.67 ± 4.6
same,net action potential response,[6]; [13],2
same,net action potential response,[6]; [14],-3 ± 1.4
